Results filed as inconclusive are left out. Active and inactive are the calls of the source. How the source made its calls, unless noted: active means hit-call score of the fitted dose curve at least 0.9, where 1 is the maximum; inactive means score below 0.9.
Tests used:
[1] = CCTE_Mundy_HCI_Cortical_Synap_Neur_Matur_BPCount: CCTE's Synaptogenesis and Neurite Maturation Assay in rat cortical cells for Branch Point Count, Mundy Lab (AID 2284211)
Outline: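 Rat primary cortical cultures, AraC added DIV 5; chemicals dosed DIV 7 through DIV 12. Fixed cells stained for MAP2, synaptophysin and Hoechst; neurite branch points counted by automated high-content imaging, fitted relative to DMSO.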

[2] = CCTE_Mundy_HCI_Cortical_NOG_NeuriteCount: CCTE's Neurite Outgrowth Assay in rat cortical cells for Neurite Count, Mundy Lab (AID 2284212);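 further: cells fixed about two days after chemical exposure began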
Outline: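 Neurite number per cell from high-content imaging of betaIII-tubulin immunostaining, with Hoechst nuclear counterstain.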

[3] = CCTE_Mundy_HCI_Cortical_NOG_NeuriteLength: CCTE's Neurite Outgrowth Assay in rat cortical cells for Neurite Length, Mundy Lab (AID 2284213);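 further: neurites imaged about 48 to 50 h after chemical exposure began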
Outline: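 Neurite length was read by high-content imaging of βIII-tubulin-labelled neurites in rat primary cortical cultures. Activity was fitted relative to DMSO.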

[4] = CCTE_Mundy_HCI_Cortical_Synap_Neur_Matur_NeuriteLength: CCTE's Synaptogenesis and Neurite Maturation Assay in rat cortical cells for Neurite Length, Mundy Lab (AID 2284214)
Outline: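 Rat primary cortical cultures, AraC added DIV 5, dosed DIV 7 through DIV 12 […]. Fixed, MAP2/synaptophysin immunostained with Hoechst; neurite length by high-content imaging, fitted in positive direction versus DMSO.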

[5] = CCTE_Mundy_HCI_Cortical_Synap_Neur_Matur_SynapseCount: CCTE's Synaptogenesis and Neurite Maturation Assay in rat cortical cells for Synapse Count, Mundy Lab (AID 2284218)
Outline: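 Rat primary cortical cultures, AraC at DIV 5, chemical dosing DIV 7 to DIV 12 (288.33 h). Fixed cells stained for MAP2, synaptophysin and Hoechst; synapses per neuron counted by high-content imaging, loss of signal versus DMSO.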

[6] = CCTE_Mundy_HCI_hN2_NOG_NeuriteCount: CCTE's Neurite Outgrowth Assay in human hN2 cells for Neurite Count, Mundy Lab (AID 2284219; active means hit-call score of the fitted dose curve at least 0.9, where 1 is the maximum)
Outline: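 In this morphology assay, hNP1-derived neurons received test chemical 2 h post-plating and were fixed two days later in warm paraformaldehyde/sucrose containing Hoechst 33342. Neurites, labelled by rabbit anti-βIII-tubulin (1:800) and Alexa Fluor-488 (1:500), were counted automatically.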

[7] = CCTE_Mundy_HCI_hN2_NOG_NeuriteLength: CCTE's Neurite Outgrowth Assay in human hN2 cells for Neurite Length, Mundy Lab (AID 2284220; active means hit-call score of the fitted dose curve at least 0.9, where 1 is the maximum)
Outline: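 Plate hNP1-derived neurons, then add chemical 2 h later as a 1/10 dilution. Stain with anti-βIII-tubulin then Alexa Fluor-488 secondary, and image automatically to measure neurite length.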

[8] = CCTE_Mundy_HCI_hN2_NOG_NeuronCount: CCTE's Neurite Outgrowth Assay in human hN2 cells for Neuron Count, Mundy Lab (AID 2284221; active means hit-call score of the fitted dose curve at least 0.9, where 1 is the maximum)
Outline: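 Read-out is the number of betaIII-tubulin-positive neurons imaged by automated high-content analysis, with DMSO as negative control.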

[9] = CCTE_Mundy_HCI_Cortical_Synap_Neur_Matur_NeuriteCount: CCTE's Synaptogenesis and Neurite Maturation Assay in rat cortical cells for Neurite Count, Mundy Lab (AID 2284222)
Outline: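 In this multiplexed morphology readout, rat primary cortical neurons are fixed at DIV 12 following dosing at DIV 7 and stained for MAP2, synaptophysin and nuclei. High-content image analysis yields neurite count.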

[10] = CCTE_Mundy_HCI_Cortical_Synap_Neur_Matur_CellBodySpotCount: CCTE's Synaptogenesis and Neurite Maturation Assay in rat cortical cells for Cell Body Spot Count, Mundy Lab (AID 2284223)
Outline: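 Rat cortical neurons; AraC @ DIV 5; dose + media change DIV 7; fix DIV 12; anti-MAP2/anti-synaptophysin IF, Hoechst; HCI count of soma synaptophysin puncta/neuron; DMSO = negative control.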

[11] = CCTE_Mundy_HCI_hNP1_Pro_ResponderAvgInten: CCTE's Proliferation Assay in human neuroprogenitor cells, Mundy Lab (AID 2284224; active means hit-call score of the fitted dose curve at least 0.9, where 1 is the maximum)
Outline: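 Proliferation was scored as BrdU labelling intensity in human neural progenitors derived from WA09 embryonic cells, measured 26.25 hours after chemical dosing. Activity was fitted relative to DMSO.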

[12] = UKN4_HCS_LUHMES_cell_viability: Viability Assessment in the University of Konstanz (UKN) Leist Lab Neurite Outgrowth Assay in human LUHMES cells (UKN4) (AID 2284232)
Outline: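 LUHMES precursors differentiated 2 days, replated at 30000 cells/well without cAMP/GDNF, then compound-treated 24 h. Viability from Hoechst H-33342 and calcein-AM live staining (30 min) by high-content fluorescence imaging; bidirectional fit versus DMSO.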

[13] = UKN2_HCS_IMR90_cell_viability: Viability Assessment in the University of Konstanz (UKN) Leist Lab Neural Crest Cell Migration Assay in human induced IMR90 Pluripotent Stem Cells (UKN2) (AID 2284233);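 further: viability of neural crest cells differentiated from IMR90 iPSC measured by calcein-AM fluorescence imaging; cells exposed to compound for 24 h after a 24 h migration phase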
Outline: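 Human IMR90-derived neural crest cells were allowed to migrate for 24 h into a cell-free zone, then exposed to test chemicals for 24 h. Calcein-AM and Hoechst staining with high-content imaging gave viability, analysed against DMSO baseline.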

[14] = CCTE_Mundy_HCI_Cortical_NOG_BPCount: CCTE's Neurite Outgrowth Assay in rat cortical cells for Branch Point Count, Mundy Lab (AID 2284237);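 further: branch points counted about two days after chemical exposure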
Outline: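 Measured 50.33 h after dosing, this morphology endpoint uses rat primary cortical cultures labelled for betaIII-tubulin. Branch points are quantified by high-content imaging, with DMSO as negative control and baseline.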

[15] = CCTE_Mundy_HCI_hNP1_Casp3_7: CCTE's Caspase-Glo 3/7 Assay in human neuroprogenitor cells for Apoptosis, Mundy Lab (AID 2284240)
Outline: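 Apoptosis is scored by activated caspase-3/7 luminescence in WA09-derived neural progenitor cells, measured 26.5 h after chemical dosing. Values represent gain of signal relative to DMSO vehicle.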

[16] = CCTE_Mundy_HCI_hNP1_CellTiter: CCTE's Cell Titer-Glo 2 Assay in human neuroprogenitor cells for Viability, Mundy Lab (AID 2284241; active means hit-call score of the fitted dose curve at least 0.9, where 1 is the maximum)
Outline: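 Human neural progenitor cells (hNP1, WA09-derived) were plated on poly-L-ornithine/laminin and grown 40 to 44 hours at 37 °C, 5% CO2 before chemical addition. Twenty-four hours later, ATP was measured by CellTiter-Glo luminescence; loss of signal versus DMSO indicates reduced viability.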

[17] = CCTE_Mundy_HCI_Cortical_Synap_Neur_Matur_NeuronCount: CCTE's Synaptogenesis and Neurite Maturation Assay in rat cortical cells for Neuron Count, Mundy Lab (AID 2284242; active means hit-call score of the fitted dose curve at least 0.9, where 1 is the maximum;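 further: hits reduce neuron count versus DMSO baseline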)
Outline: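 Rat primary cortical cells, AraC added at DIV 5, dosed with media change from DIV 7 to DIV 12. Fixed, Hoechst-stained and immunolabelled for MAP2 and synaptophysin; neuron number counted by high-content imaging, loss fitted versus DMSO.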

[18] = IUF_NPC2c_oligodendrocyte_migration_120hr: Leibniz Research Institute for Environmental Medicine (IUF) 120-hour Neural Progenitor Cell Migration Assay for Oligodendrocyte Migration (NPC2c) (AID 2284297)
Outline: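 Read-out is the mean distance of O4-positive oligodendrocytes from the sphere core edge at 120 h, normalized to radial glia migration and fitted in the gain direction against DMSO. Spheres of primary human neural progenitors differentiated on laminin under continuous compound exposure.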

[19] = IUF_NPC2a_radial_glia_migration_120hr: Leibniz Research Institute for Environmental Medicine (IUF) 120-hour Neural Progenitor Cell Migration Assay for Radial Glia Migration (NPC2a) (AID 2284298)
Outline: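 Readout: distance in um from sphere core edge to migration-area edge, derived from Hoechst nuclei density with a threshold-defined polynomial boundary. Spheres: hNPC, GW 16-19, 0.3 mm, on PDL/laminin; exposure 5 days; DMSO is baseline.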

[20] = IUF_NPC2b_neuronal_migration_120hr: Leibniz Research Institute for Environmental Medicine (IUF) 120-hour Neural Progenitor Cell Migration Assay for Neuron Migration (NPC2b) (AID 2284300)
Outline: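 Read-out is mean distance from sphere edge to each TUBB3-positive neuron at 120 h, expressed relative to radial glia migration distance and to DMSO baseline. Single 0.3 mm human NPC spheres differentiated on laminin under continuous compound exposure.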

[21] = IUF_NPC3_neuronal_differentiation_120hr: Leibniz Research Institute for Environmental Medicine (IUF) 120-hour Neuronal Differentiation Assay (NPC3) (AID 2284301)
Outline: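 Single 0.3 mm neurospheres from human fetal cortex were plated in differentiation medium containing test compound. Medium was half-replaced on day 3. After 120 h cells were fixed, immunostained and imaged, and neuronal fraction was scored against DMSO control.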

[22] = IUF_NPC4_neurite_length_120hr: Leibniz Research Institute for Environmental Medicine (IUF) 120-hour Neuronal Morphology Assay for Neurite Length (NPC4) (AID 2284302)
Outline: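 Read-out is mean neurite length in µm of TUBB3-positive neurons, skeletonized from high-content fluorescence images after 120 h. Single 0.3 mm primary human neural progenitor spheres differentiated on poly-D-lysine/laminin under continuous compound exposure; DMSO was baseline.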

[23] = IUF_NPC4_neurite_area_120hr: Leibniz Research Institute for Environmental Medicine (IUF) 120-hour Neuronal Morphology Assay for Neurite Area (NPC4) (AID 2284305; active means hit-call score of the fitted dose curve at least 0.9, where 1 is the maximum)
Outline: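 Neurite area is read out as the mean pixel area, excluding nuclei, of skeletonized TUBB3-positive neurons imaged after 120 h. Primary human neural progenitor spheres differentiated on poly-D-lysine/laminin with compound present from day 0. Activity was referenced to DMSO controls.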

[24] = IUF_NPC2-5_cytotoxicity_72hr: Cytotoxicity Assessment at 72 hours in the Leibniz Research Institute for Environmental Medicine (IUF) Neural Progenitor Cell Migration and Differentiation Assay for Cytotoxicity (NPC2-5) (AID 2284306; active means hit-call score of the fitted dose curve at least 0.9, where 1 is the maximum;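 further: LDH release into supernatant measured by resorufin fluorescence marking membrane damage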)
Outline: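 Membrane integrity loss was scored from fluorescence (RFU) of resorufin generated by LDH in culture supernatant, 72 h after dosing. Differentiating human progenitor spheres received seven serial compound concentrations alongside a solvent control.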

[25] = IUF_NPC2-5_cytotoxicity_120hr: Cytotoxicity Assessment at 120 hours in the Leibniz Research Institute for Environmental Medicine (IUF) Neural Progenitor Cell Migration and Differentiation Assay (NPC2-5) (AID 2284307; active means hit-call score of the fitted dose curve at least 0.9, where 1 is the maximum)
Outline: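 Sphere plating starts differentiation and exposure together at day 0. Compound solution is half-replaced on day 3. At 120 h, medium supernatant is taken for an LDH membrane-integrity read based on resazurin reduction to resorufin fluorescence.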

[26] = IUF_NPC2-5_cell_number_120hr: Cell Number Assessment at 120 hours in the Leibniz Research Institute for Environmental Medicine (IUF) Neural Progenitor Cell Migration and Differentiation Assay (NPC2-5) (AID 2284308);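 further: count of Hoechst-stained nuclei in migration zone around plated human neural progenitor spheres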
Outline: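 hNPC spheres, one per well, PDL/laminin, N2 medium, 37C, 5% CO2. Dosing day 0 → half-medium change with fresh compound day 3 → fix 120 h. Readout: Hoechst+ nuclei count, migration area; 7 concentrations plus solvent control.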

[27] = IUF_NPC2-5_viability_120hr: Viability Assessment at 120 hours in the Leibniz Research Institute for Environmental Medicine (IUF) Neural Progenitor Cell Migration and Differentiation Assay (NPC2-5) (AID 2284312)
Outline: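 Alamar blue resorufin fluorescence read after 5 days of differentiation, with compound present from day 0 and replenished at day 3. Primary hNPC spheres on laminin-coated plates, 37C; seven concentrations plus solvent control, fitted against DMSO.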

## C[n+]1ccc(-c2cc[n+](C)cc2)cc1
[1]
  AC50: 0.947 µM (active)
[2]
  AC50: 29.6 µM (active)
[3]
  AC50: 29.8 µM (active)
[4]
  AC50: 0.966 µM (active)
[5]
  AC50: 1.01 µM (active)
[6]
  outcome: inactive
[7]
  outcome: inactive
[8]
  AC50: 50 µM (active)
[9]
  AC50: 1.21 µM (active)
[10]
  AC50: 14.4 µM (active)
[11]
  AC50: 85.1 µM (active)
[12]
  outcome: inactive
[13]
  outcome: inactive
[14]
  AC50: 50 µM (active)
[15]
  outcome: inactive
[16]
  outcome: inactive
[17]
  AC50: 0.763 µM (active)
[18]
  outcome: inactive
[19]
  AC50: 1.98 µM (active)
[20]
  outcome: inactive
[21]
  outcome: inactive
[22]
  outcome: inactive
[23]
  outcome: inactive
[24]
  outcome: inactive
[25]
  outcome: inactive
[26]
  outcome: inactive
[27]
  outcome: inactive
